Measurements: ChEMBL document CHEMBL3988442, “University of Dundee, Small-Polar-MMV Screening Library” (2021)
For some of these results: Results with a measured potency or affinity are listed apart.

Assays:
Design in all cases: scale not given: direction of the effect not stated beside the values
[1] = molecular target: Protein translocase subunit SecA (Escherichia coli (strain K12)) (UniProt P10408); assay: Assay to Identify E. coli SecA ATPase Inhibitors; assay type: functional; conditions: 30 µM
[2] = molecular target: T1, Ubiquitin-activating enzyme e1, putative (Leishmania donovani (strain BPK282A1)) (UniProt E9BSI1); assay: Leishmania donovani Ubiquitin Activating Enzyme (LdE1); assay type: functional; conditions: 30 µM
T1 sequence (whole entry): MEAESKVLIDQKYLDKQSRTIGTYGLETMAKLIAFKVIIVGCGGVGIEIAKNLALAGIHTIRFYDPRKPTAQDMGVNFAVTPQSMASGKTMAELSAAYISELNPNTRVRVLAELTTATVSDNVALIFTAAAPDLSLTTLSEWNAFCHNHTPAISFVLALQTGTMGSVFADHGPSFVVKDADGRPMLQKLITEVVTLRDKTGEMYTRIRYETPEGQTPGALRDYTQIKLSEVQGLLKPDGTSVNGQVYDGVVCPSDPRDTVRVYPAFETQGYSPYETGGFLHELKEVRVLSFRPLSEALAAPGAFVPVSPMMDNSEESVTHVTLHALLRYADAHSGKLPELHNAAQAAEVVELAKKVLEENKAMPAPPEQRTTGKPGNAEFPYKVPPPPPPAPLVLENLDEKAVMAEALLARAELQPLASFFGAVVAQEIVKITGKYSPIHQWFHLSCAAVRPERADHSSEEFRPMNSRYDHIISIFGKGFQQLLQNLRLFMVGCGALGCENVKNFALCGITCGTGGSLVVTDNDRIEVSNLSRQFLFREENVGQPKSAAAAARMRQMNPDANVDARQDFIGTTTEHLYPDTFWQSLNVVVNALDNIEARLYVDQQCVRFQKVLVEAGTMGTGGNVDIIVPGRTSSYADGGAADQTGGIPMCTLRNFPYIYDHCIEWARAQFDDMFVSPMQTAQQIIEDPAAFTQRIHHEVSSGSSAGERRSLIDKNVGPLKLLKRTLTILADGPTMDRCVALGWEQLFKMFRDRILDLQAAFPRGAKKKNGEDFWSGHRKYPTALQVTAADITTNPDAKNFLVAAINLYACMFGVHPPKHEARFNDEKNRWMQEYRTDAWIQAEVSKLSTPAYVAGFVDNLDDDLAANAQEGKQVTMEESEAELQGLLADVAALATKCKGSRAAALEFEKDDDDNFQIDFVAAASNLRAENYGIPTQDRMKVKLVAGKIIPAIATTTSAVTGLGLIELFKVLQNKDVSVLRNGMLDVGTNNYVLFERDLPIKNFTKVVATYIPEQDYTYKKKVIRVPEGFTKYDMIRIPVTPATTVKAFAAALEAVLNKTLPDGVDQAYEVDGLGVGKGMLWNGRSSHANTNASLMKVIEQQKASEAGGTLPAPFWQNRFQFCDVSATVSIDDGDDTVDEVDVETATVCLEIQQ

[3] = molecular target: Sialic acid-binding Ig-like lectin 9 (Homo sapiens) (UniProt Q9Y336); assay: Hs-Siglec9 ALPHAscreen SOP 20170721; conditions: 10 µM
Trypanosoma cruzi = assay: Trypanosoma cruzi phosphomannomutase and mannose-1-phosphate guanylyltransferase assay; assay type: functional; conditions: 10 µM
[4] = molecular target: T2, Arginase-2, mitochondrial (Homo sapiens) (UniProt P78540); assay: in vitro enzyme assay to detect the production of urea directly proportional to the activity of Arginase II; assay type: functional; conditions: 33.3 µM; further: in the data most compounds retested in dose-response had high values
T2 sequence (whole entry): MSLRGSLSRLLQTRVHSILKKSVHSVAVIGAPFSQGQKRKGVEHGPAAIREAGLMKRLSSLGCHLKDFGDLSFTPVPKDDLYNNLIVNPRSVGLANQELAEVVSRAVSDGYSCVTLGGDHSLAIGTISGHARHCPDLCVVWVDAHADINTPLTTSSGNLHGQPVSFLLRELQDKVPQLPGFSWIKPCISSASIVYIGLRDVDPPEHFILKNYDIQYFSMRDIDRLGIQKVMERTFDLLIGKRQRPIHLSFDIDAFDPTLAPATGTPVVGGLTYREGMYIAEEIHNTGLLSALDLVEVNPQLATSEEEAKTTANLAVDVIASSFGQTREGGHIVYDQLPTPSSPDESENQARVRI

[5] = molecular target: T3, Proteasome subunit beta (Trypanosoma cruzi) (UniProt O96673); assay: Trypanosoma cruzi proteasome chymotrypsin-like activity (TcProtChymo) assay.; further: in the data most compounds retested in dose-response had high values; assay type: functional; conditions: 9.37 µM
T3 sequence (whole entry): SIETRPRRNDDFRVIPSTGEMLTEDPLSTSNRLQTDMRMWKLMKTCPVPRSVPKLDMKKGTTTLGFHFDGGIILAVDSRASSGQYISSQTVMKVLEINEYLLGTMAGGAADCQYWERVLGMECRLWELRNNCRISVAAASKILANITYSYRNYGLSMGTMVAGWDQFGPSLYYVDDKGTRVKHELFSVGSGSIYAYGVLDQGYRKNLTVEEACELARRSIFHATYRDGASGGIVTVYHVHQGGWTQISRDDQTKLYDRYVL

Homo sapiens = species: Homo sapiens; assay: To identify inhibition of the IFN signalling (Jak-Stat) pathway via expression of an eGFP reporter gene under the control of an IFN-stimulated response element (ISRE) containing MxA promoter.; assay type: functional; conditions: 30 µM
[6] = molecular target: T4, Tyrosyl-tRNA synthetase, putative (Trypanosoma cruzi (strain CL Brener)) (UniProt Q4DSP6); assay: Trypanosoma cruzi tyrosyl tRNA synthetase (TcYRS) _High Tyrosine SOP; assay type: functional; conditions: 30 µM; further: in the data most compounds retested in dose-response had high values
T4 sequence (whole entry): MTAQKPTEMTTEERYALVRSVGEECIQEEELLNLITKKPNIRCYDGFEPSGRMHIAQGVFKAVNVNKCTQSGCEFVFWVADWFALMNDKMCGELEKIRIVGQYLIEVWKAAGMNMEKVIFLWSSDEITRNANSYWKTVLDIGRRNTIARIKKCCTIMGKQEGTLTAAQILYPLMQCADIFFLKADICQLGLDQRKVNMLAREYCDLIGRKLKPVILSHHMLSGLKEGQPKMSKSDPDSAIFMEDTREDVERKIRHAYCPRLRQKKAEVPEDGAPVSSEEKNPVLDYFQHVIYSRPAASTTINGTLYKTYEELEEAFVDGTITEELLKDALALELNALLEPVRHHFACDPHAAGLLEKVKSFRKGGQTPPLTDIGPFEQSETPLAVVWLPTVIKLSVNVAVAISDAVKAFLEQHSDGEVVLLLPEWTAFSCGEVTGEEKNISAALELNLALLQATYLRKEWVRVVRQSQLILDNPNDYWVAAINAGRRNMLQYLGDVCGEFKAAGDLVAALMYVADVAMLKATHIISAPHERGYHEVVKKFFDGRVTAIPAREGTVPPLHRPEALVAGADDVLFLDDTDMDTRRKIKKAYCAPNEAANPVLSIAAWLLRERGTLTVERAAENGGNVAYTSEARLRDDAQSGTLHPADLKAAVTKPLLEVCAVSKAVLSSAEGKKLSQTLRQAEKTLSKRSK

[7] = molecular target: T4, Tyrosyl-tRNA synthetase, putative (Trypanosoma cruzi (strain CL Brener)); assay: Trypanosoma cruzi tyrosyl tRNA synthetase (TcYRS) SOP; assay type: functional; conditions: 30 µM
[8] = molecular target: Chromo domain-containing protein 1 (Saccharomyces cerevisiae (strain ATCC 204508 / S288c) (Baker's yeast)) (UniProt P32657); assay: ScCHD-1 Enzyme Inhibition Assay; assay type: functional; conditions: 30 µM; further: in the data most compounds retested in dose-response had high values
Chain of Chromo domain-containing protein 1 (Saccharomyces cerevisiae (strain ATCC 204508 / S288c) (Baker's yeast)) (P32657 whole entry, the tested form may be a part): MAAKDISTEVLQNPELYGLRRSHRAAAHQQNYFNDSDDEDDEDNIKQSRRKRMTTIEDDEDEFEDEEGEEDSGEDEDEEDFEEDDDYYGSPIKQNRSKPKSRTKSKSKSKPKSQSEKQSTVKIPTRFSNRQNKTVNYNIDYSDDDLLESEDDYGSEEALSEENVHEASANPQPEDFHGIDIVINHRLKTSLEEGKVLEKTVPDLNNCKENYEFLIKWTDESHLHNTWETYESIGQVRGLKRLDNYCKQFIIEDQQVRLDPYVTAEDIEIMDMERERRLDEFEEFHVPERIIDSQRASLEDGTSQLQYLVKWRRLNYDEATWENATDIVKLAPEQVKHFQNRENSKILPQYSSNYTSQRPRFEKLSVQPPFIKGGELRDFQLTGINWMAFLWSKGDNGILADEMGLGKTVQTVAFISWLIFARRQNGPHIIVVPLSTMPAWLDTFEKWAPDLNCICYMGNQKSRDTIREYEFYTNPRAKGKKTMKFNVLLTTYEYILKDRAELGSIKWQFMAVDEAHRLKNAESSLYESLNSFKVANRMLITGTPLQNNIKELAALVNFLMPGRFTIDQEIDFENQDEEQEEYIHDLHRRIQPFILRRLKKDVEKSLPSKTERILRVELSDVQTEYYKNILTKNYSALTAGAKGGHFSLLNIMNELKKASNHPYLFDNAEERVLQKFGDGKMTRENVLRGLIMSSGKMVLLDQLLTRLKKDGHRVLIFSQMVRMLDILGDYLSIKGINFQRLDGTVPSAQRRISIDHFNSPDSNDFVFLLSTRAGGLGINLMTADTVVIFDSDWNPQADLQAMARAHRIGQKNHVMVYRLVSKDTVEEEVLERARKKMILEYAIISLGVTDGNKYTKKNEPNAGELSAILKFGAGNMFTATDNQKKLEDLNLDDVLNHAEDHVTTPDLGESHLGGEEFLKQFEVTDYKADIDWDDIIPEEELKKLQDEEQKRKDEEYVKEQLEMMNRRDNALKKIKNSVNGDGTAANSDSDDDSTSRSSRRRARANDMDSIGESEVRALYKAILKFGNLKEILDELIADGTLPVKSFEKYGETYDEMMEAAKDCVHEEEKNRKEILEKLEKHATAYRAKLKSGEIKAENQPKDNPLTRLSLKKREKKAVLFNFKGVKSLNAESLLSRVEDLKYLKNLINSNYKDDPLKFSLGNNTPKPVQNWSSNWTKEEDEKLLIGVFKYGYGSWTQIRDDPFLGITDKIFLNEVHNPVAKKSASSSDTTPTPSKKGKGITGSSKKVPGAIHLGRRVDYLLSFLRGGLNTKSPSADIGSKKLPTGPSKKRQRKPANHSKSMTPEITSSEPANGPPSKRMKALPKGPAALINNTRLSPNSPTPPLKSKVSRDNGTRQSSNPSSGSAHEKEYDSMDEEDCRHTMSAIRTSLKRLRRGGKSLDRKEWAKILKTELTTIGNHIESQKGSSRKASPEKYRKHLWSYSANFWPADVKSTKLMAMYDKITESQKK

Chain of Sialic acid-binding Ig-like lectin 9 (Homo sapiens) (Q9Y336 whole entry): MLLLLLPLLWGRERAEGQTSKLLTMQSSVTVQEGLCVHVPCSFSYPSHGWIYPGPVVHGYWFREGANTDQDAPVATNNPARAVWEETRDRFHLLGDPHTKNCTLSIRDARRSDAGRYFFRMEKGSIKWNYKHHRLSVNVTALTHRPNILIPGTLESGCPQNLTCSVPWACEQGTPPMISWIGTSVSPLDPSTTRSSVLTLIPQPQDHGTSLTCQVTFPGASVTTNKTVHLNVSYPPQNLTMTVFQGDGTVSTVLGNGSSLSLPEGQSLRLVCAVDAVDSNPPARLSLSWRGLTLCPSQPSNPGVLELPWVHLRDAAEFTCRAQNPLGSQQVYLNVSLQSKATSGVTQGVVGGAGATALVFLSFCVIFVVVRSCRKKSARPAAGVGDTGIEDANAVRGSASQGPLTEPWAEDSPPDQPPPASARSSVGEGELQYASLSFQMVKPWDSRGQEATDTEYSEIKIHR
Chain of Protein translocase subunit SecA (Escherichia coli (strain K12)) (P10408 whole entry): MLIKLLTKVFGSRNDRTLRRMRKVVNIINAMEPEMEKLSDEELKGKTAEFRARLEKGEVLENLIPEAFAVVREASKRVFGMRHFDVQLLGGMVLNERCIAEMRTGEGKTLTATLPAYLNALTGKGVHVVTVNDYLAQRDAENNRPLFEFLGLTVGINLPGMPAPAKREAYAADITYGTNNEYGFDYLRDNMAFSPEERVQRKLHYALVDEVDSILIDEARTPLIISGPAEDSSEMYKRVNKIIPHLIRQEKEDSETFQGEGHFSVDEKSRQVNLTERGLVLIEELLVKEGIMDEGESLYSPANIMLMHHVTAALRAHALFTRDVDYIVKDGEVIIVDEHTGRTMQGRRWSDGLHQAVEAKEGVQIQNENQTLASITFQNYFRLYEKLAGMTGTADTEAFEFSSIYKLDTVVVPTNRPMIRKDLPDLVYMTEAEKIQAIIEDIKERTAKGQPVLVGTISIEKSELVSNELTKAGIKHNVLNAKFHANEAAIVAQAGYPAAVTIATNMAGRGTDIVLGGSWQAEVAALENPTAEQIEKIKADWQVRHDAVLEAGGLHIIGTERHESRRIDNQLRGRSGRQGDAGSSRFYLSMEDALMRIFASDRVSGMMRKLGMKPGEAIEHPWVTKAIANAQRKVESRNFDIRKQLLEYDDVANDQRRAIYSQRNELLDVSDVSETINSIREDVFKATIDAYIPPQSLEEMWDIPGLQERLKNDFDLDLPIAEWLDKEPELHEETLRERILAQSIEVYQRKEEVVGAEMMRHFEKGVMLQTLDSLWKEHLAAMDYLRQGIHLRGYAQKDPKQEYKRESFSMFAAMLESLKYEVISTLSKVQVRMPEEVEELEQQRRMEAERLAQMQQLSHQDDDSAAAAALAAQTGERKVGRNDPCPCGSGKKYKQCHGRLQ

Row | Compound | Percent Effect [1] | Percent Effect [2] | Percent Effect [3] | Percent Effect (Trypanosoma cruzi) | Percent Effect [4] | Percent Effect [5] | Percent Effect (Homo sapiens) | Percent Effect [6] | Percent Effect [7] | Percent Effect [8]
1 | CCn1cnnc1CNC(=O)N1CCC(C(=O)NC)CC1 | -5.88% | 5.33% | 0.795% | -4.42% | -2.66% | 1.78% | 10.8% | -0.526% | 2.56% | -6.68%
2 | CC(C)CNC(=O)c1ccc2nnc(C3CCN(S(C)(=O)=O)C3)n2c1 (stereo not given) | -3.3% | -3.9% | 1.06% | -1.27% | 0% | 3.44% | -2.55% | -0.526% | 2.56% | -1.85%
3 | CCN(CC1CCOC1)C(=O)Nc1ccc(-n2cncn2)nc1 (stereo not given) | -3.32% | 5.13% | -0.956% | -12.7% | 0% | 9.3% | 5.11% | 4.31% | 10.8% | -5.86%
4 | COc1ccc(CN2CCC3(CC2)NC(=O)CC3c2ccncc2)cc1 (stereo not given) | -7.89% | -6.49% | 3.29% | -2.43% | -4.05% | 9.27% | 5.38% | -0.526% | 2.56% | -1.91%
5 | CN(Cc1nc2c(cnn2C)c(=O)[nH]1)Cc1ccc(F)cc1F | -0.314% | 20.5% | -17.8% | 2.72% | -2.05% | 16.8% | 3.63% | 7.18% | 25.3% | -5.98%
6 | CC(NC(=O)N1CCN(c2ccc(Cl)cc2)CC1)C(=O)N1CCSCC1 (stereo not given) | -6.05% | 8.11% | 0.915% | -2.04% | 0.35% | 17.8% | 13.2% | 5.85% | 12.2% | -1.19%
7 | CCOc1ccc(Cl)c(C(=O)N(C)C)n1 | -2.43% | 15.4% | -11.2% | -3.66% | 2.05% | 14.2% | 30.8% | 4.31% | 13.2% | -2.78%
8 | CNC(=O)CCCNCc1c(C)nn(C)c1N(C)C | -0.3% | 0% | 14.5% | 1.22% | 2.87% | 2.3% | -12.6% | 2.39% | 1.21% | -2.02%
9 | CCC(CC)C(=O)N1CCC2(C1)CN(c1ccccc1)C(=O)CN2C (stereo not given) | -1.78% | 3.9% | -5.2% | -8.08% | 4.86% | 14.7% | -19.6% | 5.79% | 0% | -2.51%
10 | Cc1ccc(C(N)c2cccc(S(C)(=O)=O)c2)cc1 (stereo not given) | -4.76% | 10.7% | 8.28% | -1.81% | 5.76% | 5.34% | 27% | 4.74% | 5.13% | -9.27%
11 | CC(=O)N1CCCC1c1cc(N2CCN(C3CCCC3)CC2)cc(C)n1 (stereo not given) | -0.907% | 17.3% | -8.17% | -2.96% | 1.33% | 7.22% | 6.74% | 4.23% | 15% | -23.3%
12 | Cc1ncc2c(n1)CN(Cc1nc3ccccc3o1)CC2 | -2.9% | 8% | 3.11% | 4.02% | -2.22% | 3.31% | -20.5% | 25.8% | 28.2% | -12.9%
13 | Cc1nc(C)c(C(=O)NCCNc2ncccc2C#N)s1 | -0.152% | 31.2% | 1.1% | 5.41% | -5.94% | 18.4% | 7.44% | 6.86% | 28.2% | -11.7%
14 | Cc1c(F)cc(C(=O)O)cc1S(=O)(=O)Nc1ccc2c(c1)OCCO2 | -4.72% | 5.13% | 0.878% | 7.42% | -4.51% | 2.82% | -3.86% | -5.26% | 1.21% | -2.48%
15 | Cc1ccc(OCCC(=O)N2CCN(c3cnccn3)CC2)cc1C | 1.26% | 13% | -2.1% | -5.78% | 3.48% | 14.9% | 16.1% | 6.86% | 18.8% | -6.5%
16 | COCC(=O)N1CC[C@@H](N2CCOCC2)[C@@H]1Cc1ccccc1 | -3.93% | 14.3% | -1.41% | 0.0974% | 13.8% | 22% | -2.33% | 17.4% | 15.4% | 2.12%
17 | O=C1NCCN(CC2CC2)C12CCN(Cc1ccc3c(c1)OCO3)CC2 | -1.54% | 19.5% | 3.24% | -8.47% | 6.07% | 16.9% | 30.6% | 4.74% | -7.69% | -3.74%
18 | COc1ccc(C(=O)N2CC[C@H](CO)[C@H](O)C2)c(C)c1 | -7.05% | 5.41% | 10.7% | 9.02% | 16.4% | 10.1% | 0.399% | 7.98% | 9.76% | -7.71%
19 | Cc1cc(-c2ccc(C(=O)O)cc2)nc(C2CCCN(C(C)C)C2)n1 (stereo not given) | -0.51% | 12% | 1.15% | 1.77% | 0.885% | 6.08% | 4.86% | 6.35% | 17.5% | -24.7%
